Results published in PubChem BioAssay (Tox21).
Inconclusive results are not listed. The source made the active and inactive calls. Calls follow the shape of the dose curve; as a rule, active = well fitted curve in the direction sought with a large enough effect in the repeat runs; inconclusive = weak or mixed curves; inactive = no such curve, though single readings can be large; an effect the other way counts as inactive or inconclusive.

Columns and labels:
[1] = qHTS assay to identify small molecule agonists of the RXR signaling pathway - cell viability counter screen (AID 1159529);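 also: HEK 293T cells carrying an RXR-alpha UAS beta-lactamase reporter; series mostly up to about 77 µM; nearly all actives have a fitted effect of over 50% in size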
Method in brief: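 Same-well viability check after the LiveBLAzer FRET read: CellTiter-Glo added, luminescence measured after 30 min at room temperature. Reporter HEK 293T cells had been treated with compounds for 16 hr following a 5 hr preincubation.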

[2] = qHTS assay to identify small molecule antagonists of the retinoid acid receptor (RAR) signaling pathway - cell viability counter screen (AID 1159551); also: nearly all actives have a fitted effect of over 35% in size
Method in brief: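 C3RL4 cells were seeded overnight at 37 C, then treated with compounds plus 1 uM (final) retinol for 6 h at 37 C. Viability was read as ATP by CellTiter-Glo luminescence after 30 min at room temperature.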

[3] = qHTS assay to identify small molecule antagonists of the retinoic acid receptor (RAR) signaling pathway (AID 1159552; also: nearly all actives have a fitted effect of over 50% in size)
Method in brief: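 Readout: luciferase luminescence, 30 min post-reagent at RT. Setup: C3RL4 RARE reporter cells, compounds plus retinol 1 uM final, 6 hr incubation at 37 C and 5% CO2.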

[4] = target: Luciferin 4-monooxygenase (Photinus pyralis) (UniProt P08659); assay: qHTS assay to identify small molecule inhibitors of firefly luciferase (AID 1224835); also: nearly all actives have a fitted effect of over 25% in size; also: potency is read from the fitted curve at half-maximal effect; as to activity change, negative = inhibition: series mostly up to about 120 µM
Method in brief: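 Inhibition of purified Photinus luciferase is measured by luminescence. Substrate levels (D-luciferin, ATP) sit at their KM values. Each compound is tested in a concentration series.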

[5] = qHTS assay to identify small molecule agonists of the constitutive androstane receptor (CAR) signaling pathway - cell viability counter screen (AID 1224836); also: series mostly up to about 92 µM; nearly all actives have a fitted effect of over 45% in size
Method in brief: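 Compound titrations (15 concentrations) went onto HepG2-CYP2B6-hCAR cells 4 h after seeding, alongside PK11195 at a final 0.75 uM; a 23 h, 37 C/5% CO2 incubation preceded CellTiter-Fluor viability measurement.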

[6] = qHTS assay to identify small molecule antagonists of the constitutive androstane receptor (CAR) signaling pathway - cell viability counter screen (AID 1224837); also: series mostly up to about 92 µM; nearly all actives have a fitted effect of over 45% in size
Method in brief: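 HepG2 cells stably expressing hCAR and a CYP2B6-2.2kb reporter were plated and pre-incubated 4 hr at 37 C/5% CO2, then given compounds at 15 concentrations plus 50 nM CITCO (final). After 23 hr, viability was read by CellTiter-Fluor fluorescence.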

[7] = qHTS assay to identify small molecule agonists of the retinoic acid receptor (RAR) signaling pathway (AID 1159553); also: potency is read from the fitted curve at half-maximal effect
Method in brief: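 C3RL4 cells carrying a RARE luciferase reporter were plated overnight at 37 C, then exposed to compounds in DMSO for 6 hr at 37 C and 5% CO2. Luminescence was read 30 min after luciferase reagent addition at room temperature.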

[8] = qHTS assay to identify small molecule antagonists of the estrogen related receptor (ERR) signaling pathway from Tox21 library - cell viability counter screen (AID 1224834); also: nearly all actives have a fitted effect of over 30% in size
Method in brief: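 ERR reporter cells were plated 6 h before compound addition, then exposed to test compounds in DMSO for 17.5 h at 37 C. Viability was read as CellTiter-Fluor fluorescence after a 30-minute incubation at 37 C.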

[9] = target: Nuclear receptor subfamily 1 group I member 3 (Homo sapiens) (UniProt Q14994); assay: qHTS assay to identify small molecule antagonists of the constitutive androstane receptor (CAR) signaling pathway (AID 1224838); also: nearly all actives have a fitted effect of over 40% in size
Method in brief: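 HepG2 cells stably co-transfected with hCAR and a CYP2B6-2.2kb luciferase reporter were seeded 4 h before compound addition at 15 concentrations. Cells were stimulated with 50 nM CITCO (final) for 24 h at 37 C; luciferase luminescence was then read.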

[10] = target: Nuclear receptor subfamily 1 group I member 3 (Homo sapiens) (UniProt Q14994); assay: qHTS assay to identify small molecule agonists of the constitutive androstane receptor (CAR) signaling pathway (AID 1224839); also: nearly all actives have a fitted effect of over 15% in size; also: potency is read from the fitted curve at half-maximal effect;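 as to activation: HepG2 cells stably carrying human CAR and a CYP2B6 luciferase reporter; series mostly up to about 92 µM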
Method in brief: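 In this screen, CAR-driven CYP2B6 promoter activity is measured by luminescence in HepG2-CYP2B6-hCAR cells after 24 h with test compounds and 0.75 uM PK11195 (final concentration).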
% is scaled to controls: 0 for no effect and ±100 for the full control effect.

Chain of Nuclear receptor subfamily 1 group I member 3 (Homo sapiens) (Q14994 whole entry, looked up): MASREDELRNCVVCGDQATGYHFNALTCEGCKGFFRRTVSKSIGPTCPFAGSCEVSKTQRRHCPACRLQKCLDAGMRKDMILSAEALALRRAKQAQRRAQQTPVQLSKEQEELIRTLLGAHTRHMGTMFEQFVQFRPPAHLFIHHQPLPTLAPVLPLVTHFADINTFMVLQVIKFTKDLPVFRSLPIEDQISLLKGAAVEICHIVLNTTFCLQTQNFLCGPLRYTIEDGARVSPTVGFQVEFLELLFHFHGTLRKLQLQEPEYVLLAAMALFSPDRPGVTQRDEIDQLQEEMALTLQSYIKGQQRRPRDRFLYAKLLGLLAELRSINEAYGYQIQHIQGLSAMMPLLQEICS
Chain of Luciferin 4-monooxygenase (Photinus pyralis) (P08659 whole entry, looked up): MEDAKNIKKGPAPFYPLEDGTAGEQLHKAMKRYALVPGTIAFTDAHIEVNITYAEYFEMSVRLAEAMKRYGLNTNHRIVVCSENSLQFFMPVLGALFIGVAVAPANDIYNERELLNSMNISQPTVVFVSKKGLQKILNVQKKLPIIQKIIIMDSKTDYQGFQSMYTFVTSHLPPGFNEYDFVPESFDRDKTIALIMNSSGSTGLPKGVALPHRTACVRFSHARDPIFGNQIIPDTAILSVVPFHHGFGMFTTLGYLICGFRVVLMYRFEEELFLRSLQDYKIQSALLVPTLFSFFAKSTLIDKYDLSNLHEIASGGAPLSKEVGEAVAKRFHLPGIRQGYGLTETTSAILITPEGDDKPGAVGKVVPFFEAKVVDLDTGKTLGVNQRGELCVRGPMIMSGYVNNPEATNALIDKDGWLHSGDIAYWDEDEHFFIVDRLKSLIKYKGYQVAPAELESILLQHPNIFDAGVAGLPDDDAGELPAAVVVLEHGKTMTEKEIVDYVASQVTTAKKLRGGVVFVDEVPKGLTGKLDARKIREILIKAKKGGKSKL

COC(=O)c1ccc(C(=O)O)cc1
inactive: Potency [1] | outcome [2] | outcome [3] | Potency [4] | outcome [5] | outcome [6]

CCCCCCCC(=O)N(C)C
inactive: Potency [1] | outcome [2] | Potency [7] | outcome [8] | Potency [4] | outcome [6] | outcome [9] | Potency [10]

C=CCN(CC=C)CC=C
inactive: Potency [1] | outcome [2] | outcome [3] | outcome [8] | Potency [4] | outcome [5] | outcome [6] | outcome [9] | Potency [10]

Cc1cc(=O)oc2cc(O[C@@H]3SC[C@@H](O)[C@H](O)[C@H]3O)ccc12
inactive: Potency [1] | outcome [2] | outcome [3] | outcome [8] | Potency [4] | outcome [6] | outcome [9]

CN(C)CCCN(C)C
inactive: activity change, negative = cytotoxicity [1] -1.24% [at 6.97 µM] | activity change, negative = cytotoxicity [2] -1.41% [at 8.39 µM] | activity, negative = inhibition [3] 0.227% [at 8.39 µM] | activity change, negative = inhibition [4] 2.53% [at 10.5 µM] | viability change, negative = cytotoxic [5] -1.97% [at 8.39 µM] | activity change, negative = cytotoxicity [6] 1.66% [at 8.39 µM] | activity, negative = inhibition [9] -1.01% [at 8.39 µM] | activation [10] -0.471% [at 8.39 µM]

CC(=O)c1ccc2ccc3ccccc3c2c1
inactive: Potency [1] | outcome [2] | Potency [7] | outcome [8] | outcome [5] | outcome [6] | outcome [9]
active: Potency [4] 31.5 µM | Potency [10] 60.8 µM

C=CC(C)(CCC=C(C)C)OC(=O)C(C)C (centres undefined)
inactive: outcome [2] | outcome [3] | Potency [7] | outcome [8] | Potency [4] | outcome [5] | outcome [6]

CCOC(=O)c1ccc(N(C)C)cc1
active: Potency [4] 35.6 µM | Potency [10] 30.6 µM
inactive: Potency [1] | outcome [3] | outcome [8] | outcome [5] | outcome [6] | outcome [9]

C=CCn1cc[n+](C)c1
inactive: Potency [1] | outcome [3] | Potency [7] | outcome [8] | Potency [4] | outcome [5] | outcome [6]

CCCCCCCCCCCCCCCCN(C)C
inactive: activity change, negative = cytotoxicity [1] 1.35% [at 6.97 µM] | activity, negative = inhibition [3] 3.34% [at 8.39 µM] | activation [7] -0.996% [at 8.36 µM] | viability change, negative = cytotoxic [8] 0.965% [at 8.39 µM] | activity change, negative = inhibition [4] 3.25% [at 10.5 µM] | viability change, negative = cytotoxic [5] 4.94% [at 8.39 µM] | activity change, negative = cytotoxicity [6] 4.91% [at 8.39 µM]

C/C=C(\C)C(=O)OC/C=C(\C)CCC=C(C)C
inactive: Potency [1] | outcome [8] | Potency [4] | outcome [5] | outcome [6]

CCCC(=O)C(CC)Sc1ccoc1C (centres undefined)
inactive: Potency [1] | outcome [3] | Potency [7] | outcome [8] | Potency [4] | outcome [6] | outcome [9] | Potency [10]

CNC(C)=O
inactive: Potency [1] | outcome [3] | Potency [7] | outcome [8] | Potency [4] | outcome [5] | outcome [6] | outcome [9] | Potency [10]

CC(C)=CCC/C(C)=C\C#N
inactive: Potency [1] | Potency [7] | outcome [8] | Potency [4] | outcome [5] | outcome [6] | outcome [9] | Potency [10]

CC(C)OC(=O)C(C(=O)OC(C)C)=C1SC=CS1
active: Potency [10] 13.3 µM
inactive: Potency [1] | outcome [3] | Potency [7] | outcome [8] | Potency [4] | outcome [6] | outcome [9]

CCCCCCCCCCCCCCCC(=O)OC
inactive: activity change, negative = cytotoxicity [1] -3.67% [at 15.8 µM] | activity, negative = inhibition [3] -7.57% [at 19 µM] | Potency [7] | viability change, negative = cytotoxic [8] 2.97% [at 19 µM] | activity change, negative = inhibition [4] 0.26% [at 23.6 µM] | viability change, negative = cytotoxic [5] -0.61% [at 19 µM] | activity change, negative = cytotoxicity [6] -4.04% [at 19 µM] | activity, negative = inhibition [9] -5.63% [at 19 µM] | activation [10] -1.6% [at 19 µM]

C[C@H]1COc2c(C3(N)CC3)c(F)cc3c(=O)c(C(=O)O)cn1c23
inactive: Potency [1] | Potency [7] | outcome [8] | Potency [4] | outcome [5] | outcome [6] | outcome [9] | Potency [10]

CCCCCCCCCCCC(C)=O
inactive: Potency [1] | outcome [3] | Potency [7] | outcome [8] | Potency [4] | outcome [5] | outcome [6]

COC(=O)c1ccc(NC(C)=O)cc1OC
inactive: Potency [1] | outcome [3] | outcome [8] | Potency [4] | outcome [5] | outcome [6] | outcome [9] | Potency [10]

COc1ccc2cc(CCC(C)=O)ccc2c1
active: Potency [7] 3.35 µM | Potency [4] 13.8 µM
inactive: Potency [1] | outcome [3] | outcome [8] | outcome [5] | outcome [6]

CCOCCOCCOC(C)=O
inactive: Potency [1] | outcome [3] | Potency [7] | outcome [8] | Potency [4] | outcome [5] | outcome [6] | outcome [9] | Potency [10]

CN(C)c1cc(NC(=O)CNC(C)(C)C)c(O)c2c1C[C@H]1C[C@H]3[C@H](N(C)C)C(=O)C(C(N)=O)=C(O)[C@@]3(O)C(=O)C1=C2O
inactive: Potency [1] | Potency [7] | outcome [8] | Potency [4] | outcome [5] | outcome [6] | outcome [9] | Potency [10]

CCC(=O)OCCOc1ccccc1
inactive: Potency [1] | outcome [3] | Potency [7] | outcome [8] | Potency [4] | outcome [5] | outcome [6]

O=Cc1ccc(C(=O)O)cc1
inactive: Potency [1] | outcome [3] | Potency [7] | outcome [8] | Potency [4] | outcome [5] | outcome [6] | outcome [9] | Potency [10]

Cc1ccccc1OCC(=O)O
inactive: Potency [1] | outcome [3] | outcome [8] | Potency [4] | outcome [5] | outcome [6] | outcome [9] | Potency [10]

CC(C)C(=O)Nc1cccc(C2CN3CCSC3=N2)c1 (centres undefined)
inactive: Potency [1] | Potency [7] | Potency [4] | outcome [5] | outcome [6]
